# The full data set covers some 7,900 targets. This sample favours those with a hit. About 0.6% of all pairs of compound and target were hits. A number with no mark means an inactive call.
# Legend:
# Test in all cases: log2 fold change, soluble protein after heating vs DMSO (PISA); higher = thermal stabilisation; K562 cells, 10 uM, 30 min; active = over 0.2 and 3.5 SD of the protein, either way, in both replicates (recomputed)
# [1] = compound: COC1=CC=C(C=C1)CN2C=CC3=C2C=C(C=C3)C(=O)NO
# Procedure, shortened: (§1)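 K562 cells at 2×10^6 cells/mL were exposed to 10 μM compound for 30 min, then aliquots were heated for 3 min across 48°C-58°C, pooled, and extracted in PBS containing 0.5% NP-40 at 4°C. The supernatant after 21,000xg for 90 min was taken as soluble protein and measured by TMTpro 16plex LC-MS/MS with channel sums equalised. Thermal stability is reported relative to control samples, with values from duplicates. Fold changes are given on a log2 scale.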
# filanesib = compound: CON(C)C(=O)N1N=C(c2cc(F)ccc2F)S[C@@]1(CCCN)c1ccccc1 [filanesib]
# Procedure, shortened: as §1
# zotarolimus = compound: CO[C@H]1C[C@@H]2CC[C@@H](C)[C@@](O)(O2)C(=O)C(=O)N2CCCC[C@H]2C(=O)O[C@H]([C@H](C)C[C@@H]2CC[C@H](n3cnnn3)[C@H](OC)C2)CC(=O)[C@H](C)/C=C(\C)[C@@H](O)[C@@H](OC)C(=O)[C@H](C)C[C@H](C)/C=C/C=C/C=C/1C [zotarolimus]
# Procedure, shortened: as §1
# idasanutlin = compound: COc1cc(C(=O)O)ccc1NC(=O)[C@@H]1N[C@@H](CC(C)(C)C)[C@](C#N)(c2ccc(Cl)cc2F)[C@H]1c1cccc(Cl)c1F [idasanutlin]
# Procedure, shortened: as §1
# alisertib = compound: COc1cc(Nc2ncc3c(n2)-c2ccc(Cl)cc2C(c2c(F)cccc2OC)=NC3)ccc1C(=O)O [alisertib]
# Procedure, shortened: as §1
# [2] = compound: COc1cc2nc(-c3cc(F)ccc3O)nc(N[C@@H]3CNC[C@H]3C(C)(C)O)c2cc1OC
# Procedure, shortened: as §1
# gefitinib = compound: COc1cc2ncnc(Nc3ccc(F)c(Cl)c3)c2cc1OCCCN1CCOCC1 [gefitinib]
# Procedure, shortened: as §1
# [3] = compound: COc1cccc2cc(-c3nc([C@H]4CC[C@H](C(=O)O)CC4)n4ncnc(N)c34)[nH]c12
# Procedure, shortened: as §1
# lapatinib = compound: CS(=O)(=O)CCNCc1ccc(-c2ccc3ncnc(Nc4ccc(OCc5cccc(F)c5)c(Cl)c4)c3c2)o1 [lapatinib]
# Procedure, shortened: as §1
# pictilisib = compound: CS(=O)(=O)N1CCN(Cc2cc3nc(-c4cccc5[nH]ncc45)nc(N4CCOCC4)c3s2)CC1 [pictilisib]
# Procedure, shortened: as §1
# Chain of UniProt Q14671 (Q14671 whole entry, looked up): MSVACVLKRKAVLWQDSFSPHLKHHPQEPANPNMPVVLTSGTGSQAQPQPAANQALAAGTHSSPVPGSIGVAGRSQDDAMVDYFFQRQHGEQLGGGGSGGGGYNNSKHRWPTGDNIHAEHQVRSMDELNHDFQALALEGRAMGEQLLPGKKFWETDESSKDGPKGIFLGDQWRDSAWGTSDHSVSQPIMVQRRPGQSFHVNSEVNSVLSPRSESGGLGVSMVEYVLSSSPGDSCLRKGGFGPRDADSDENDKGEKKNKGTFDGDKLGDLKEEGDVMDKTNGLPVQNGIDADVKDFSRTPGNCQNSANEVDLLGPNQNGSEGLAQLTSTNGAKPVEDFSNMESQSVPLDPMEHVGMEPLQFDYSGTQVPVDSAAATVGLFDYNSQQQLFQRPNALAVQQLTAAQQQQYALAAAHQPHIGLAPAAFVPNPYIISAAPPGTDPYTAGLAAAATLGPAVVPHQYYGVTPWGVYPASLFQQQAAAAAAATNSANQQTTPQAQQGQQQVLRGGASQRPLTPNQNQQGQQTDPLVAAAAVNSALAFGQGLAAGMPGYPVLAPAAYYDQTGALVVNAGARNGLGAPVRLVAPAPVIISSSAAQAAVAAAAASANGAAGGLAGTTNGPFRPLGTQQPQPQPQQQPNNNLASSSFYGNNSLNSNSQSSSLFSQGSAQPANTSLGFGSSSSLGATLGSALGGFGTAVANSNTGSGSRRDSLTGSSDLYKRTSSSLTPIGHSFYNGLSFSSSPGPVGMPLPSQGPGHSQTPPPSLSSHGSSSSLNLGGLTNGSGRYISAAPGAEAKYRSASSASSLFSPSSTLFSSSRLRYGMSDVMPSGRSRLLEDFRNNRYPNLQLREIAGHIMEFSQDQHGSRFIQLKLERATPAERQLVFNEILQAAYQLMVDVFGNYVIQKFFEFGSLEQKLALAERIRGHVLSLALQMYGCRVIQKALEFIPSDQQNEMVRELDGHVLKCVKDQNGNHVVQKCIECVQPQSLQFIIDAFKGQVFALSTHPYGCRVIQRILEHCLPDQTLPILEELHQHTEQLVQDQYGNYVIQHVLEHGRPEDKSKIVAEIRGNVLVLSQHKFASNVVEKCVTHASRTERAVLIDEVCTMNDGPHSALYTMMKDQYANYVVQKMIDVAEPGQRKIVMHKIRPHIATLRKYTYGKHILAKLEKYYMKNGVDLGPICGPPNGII
# Chain of UniProt Q14442 (Q14442 whole entry, looked up): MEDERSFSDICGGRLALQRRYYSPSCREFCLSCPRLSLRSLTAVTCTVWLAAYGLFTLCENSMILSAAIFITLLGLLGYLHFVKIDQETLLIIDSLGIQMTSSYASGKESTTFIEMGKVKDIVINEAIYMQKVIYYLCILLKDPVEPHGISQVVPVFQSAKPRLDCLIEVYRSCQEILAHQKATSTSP
# Chain of UniProt Q9BZL4 (Q9BZL4 whole entry, looked up): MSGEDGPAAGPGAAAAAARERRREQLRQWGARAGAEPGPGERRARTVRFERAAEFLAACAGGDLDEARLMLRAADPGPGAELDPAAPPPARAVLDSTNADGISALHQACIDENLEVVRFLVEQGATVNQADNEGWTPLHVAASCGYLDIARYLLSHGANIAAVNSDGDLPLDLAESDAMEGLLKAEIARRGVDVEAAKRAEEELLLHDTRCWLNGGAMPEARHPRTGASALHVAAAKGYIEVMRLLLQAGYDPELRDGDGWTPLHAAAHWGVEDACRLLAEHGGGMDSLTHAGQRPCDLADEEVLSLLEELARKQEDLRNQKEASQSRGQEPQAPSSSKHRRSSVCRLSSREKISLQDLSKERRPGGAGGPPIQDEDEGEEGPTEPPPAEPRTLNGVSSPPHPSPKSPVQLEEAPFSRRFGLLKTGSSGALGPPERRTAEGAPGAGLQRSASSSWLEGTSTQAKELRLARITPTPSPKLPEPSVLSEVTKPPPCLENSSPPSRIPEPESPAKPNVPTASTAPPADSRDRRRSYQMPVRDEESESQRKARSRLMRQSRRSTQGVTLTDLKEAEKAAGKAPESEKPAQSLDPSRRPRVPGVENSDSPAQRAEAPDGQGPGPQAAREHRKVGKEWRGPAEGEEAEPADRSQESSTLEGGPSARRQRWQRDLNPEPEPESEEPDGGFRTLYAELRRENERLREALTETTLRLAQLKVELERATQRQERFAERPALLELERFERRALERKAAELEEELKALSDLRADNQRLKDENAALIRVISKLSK
# Chain of UniProt Q9NYI0 (Q9NYI0 whole entry, looked up): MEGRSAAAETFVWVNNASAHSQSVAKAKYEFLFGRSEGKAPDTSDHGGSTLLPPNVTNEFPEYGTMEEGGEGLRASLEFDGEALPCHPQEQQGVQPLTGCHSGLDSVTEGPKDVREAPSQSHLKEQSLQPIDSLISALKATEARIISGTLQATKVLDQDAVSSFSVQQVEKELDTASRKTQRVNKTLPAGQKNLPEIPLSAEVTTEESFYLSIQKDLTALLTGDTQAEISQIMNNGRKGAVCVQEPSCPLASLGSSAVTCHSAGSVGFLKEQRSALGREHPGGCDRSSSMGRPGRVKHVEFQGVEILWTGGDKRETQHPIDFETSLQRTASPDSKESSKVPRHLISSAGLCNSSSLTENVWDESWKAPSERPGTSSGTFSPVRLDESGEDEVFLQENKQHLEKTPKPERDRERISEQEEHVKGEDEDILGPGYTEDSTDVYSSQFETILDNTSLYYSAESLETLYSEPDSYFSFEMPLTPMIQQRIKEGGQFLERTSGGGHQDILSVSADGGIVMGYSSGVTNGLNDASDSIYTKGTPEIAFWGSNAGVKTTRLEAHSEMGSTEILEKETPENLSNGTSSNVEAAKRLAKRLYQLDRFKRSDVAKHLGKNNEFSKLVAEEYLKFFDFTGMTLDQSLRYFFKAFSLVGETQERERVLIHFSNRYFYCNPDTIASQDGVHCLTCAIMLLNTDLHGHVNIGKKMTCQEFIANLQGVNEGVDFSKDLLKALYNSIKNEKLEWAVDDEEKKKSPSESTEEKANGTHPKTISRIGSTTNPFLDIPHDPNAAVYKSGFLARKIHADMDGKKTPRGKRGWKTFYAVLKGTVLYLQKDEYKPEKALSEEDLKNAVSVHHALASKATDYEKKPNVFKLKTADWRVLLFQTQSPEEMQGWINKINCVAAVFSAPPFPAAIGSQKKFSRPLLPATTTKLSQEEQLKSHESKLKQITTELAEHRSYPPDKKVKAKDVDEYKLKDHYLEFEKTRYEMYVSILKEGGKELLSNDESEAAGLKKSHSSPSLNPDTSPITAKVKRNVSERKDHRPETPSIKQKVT
# Chain of UniProt Q8N2W9 (Q8N2W9 whole entry, looked up): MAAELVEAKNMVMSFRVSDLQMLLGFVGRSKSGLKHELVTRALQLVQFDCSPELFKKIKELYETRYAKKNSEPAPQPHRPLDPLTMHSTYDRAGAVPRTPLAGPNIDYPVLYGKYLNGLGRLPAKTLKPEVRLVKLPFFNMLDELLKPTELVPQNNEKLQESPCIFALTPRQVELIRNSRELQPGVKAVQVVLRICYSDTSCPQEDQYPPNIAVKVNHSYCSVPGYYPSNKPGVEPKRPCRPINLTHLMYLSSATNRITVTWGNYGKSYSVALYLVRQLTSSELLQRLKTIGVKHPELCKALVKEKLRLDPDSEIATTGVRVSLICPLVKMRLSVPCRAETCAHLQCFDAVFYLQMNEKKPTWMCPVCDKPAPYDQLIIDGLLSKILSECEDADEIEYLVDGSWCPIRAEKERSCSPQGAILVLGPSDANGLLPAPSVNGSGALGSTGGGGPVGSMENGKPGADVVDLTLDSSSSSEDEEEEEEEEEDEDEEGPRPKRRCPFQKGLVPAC
# Chain of UniProt Q68D20 (Q68D20 whole entry, looked up): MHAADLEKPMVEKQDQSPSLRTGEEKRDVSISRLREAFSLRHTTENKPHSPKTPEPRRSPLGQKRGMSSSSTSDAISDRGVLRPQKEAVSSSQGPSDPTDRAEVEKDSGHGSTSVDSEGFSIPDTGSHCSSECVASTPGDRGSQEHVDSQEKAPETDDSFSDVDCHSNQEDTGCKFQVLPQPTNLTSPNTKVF
# Chain of UniProt Q16513 (Q16513 whole entry, looked up): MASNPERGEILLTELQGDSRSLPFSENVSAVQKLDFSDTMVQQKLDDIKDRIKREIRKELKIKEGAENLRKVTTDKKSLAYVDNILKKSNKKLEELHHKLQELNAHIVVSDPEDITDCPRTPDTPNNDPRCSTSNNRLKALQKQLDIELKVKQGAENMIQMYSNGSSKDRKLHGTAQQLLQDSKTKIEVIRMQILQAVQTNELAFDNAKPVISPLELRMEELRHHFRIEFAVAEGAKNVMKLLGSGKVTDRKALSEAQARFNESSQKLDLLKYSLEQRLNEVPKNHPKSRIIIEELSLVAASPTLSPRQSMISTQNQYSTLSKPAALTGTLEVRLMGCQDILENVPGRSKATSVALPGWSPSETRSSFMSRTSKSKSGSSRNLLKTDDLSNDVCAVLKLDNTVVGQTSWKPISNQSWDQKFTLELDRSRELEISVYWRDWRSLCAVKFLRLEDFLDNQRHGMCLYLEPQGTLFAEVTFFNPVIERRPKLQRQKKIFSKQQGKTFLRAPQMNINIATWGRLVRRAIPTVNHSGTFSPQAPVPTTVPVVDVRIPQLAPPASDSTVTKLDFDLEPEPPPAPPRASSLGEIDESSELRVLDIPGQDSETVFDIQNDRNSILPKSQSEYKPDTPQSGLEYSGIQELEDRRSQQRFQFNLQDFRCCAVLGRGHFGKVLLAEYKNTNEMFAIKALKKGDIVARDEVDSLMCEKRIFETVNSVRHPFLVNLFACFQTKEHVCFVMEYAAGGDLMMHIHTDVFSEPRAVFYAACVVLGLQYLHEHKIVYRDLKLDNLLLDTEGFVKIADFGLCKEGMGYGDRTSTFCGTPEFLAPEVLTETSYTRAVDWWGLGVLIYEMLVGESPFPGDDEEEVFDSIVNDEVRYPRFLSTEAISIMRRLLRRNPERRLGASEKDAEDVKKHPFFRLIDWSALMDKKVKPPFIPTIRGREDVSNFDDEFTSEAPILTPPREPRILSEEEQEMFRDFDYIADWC
Target,log2 fold change [1],log2 fold change (filanesib),log2 fold change (zotarolimus),log2 fold change (idasanutlin),log2 fold change (alisertib),log2 fold change [2],log2 fold change (gefitinib),log2 fold change [3],log2 fold change (lapatinib),log2 fold change (pictilisib)
PSMD9 (UniProt O00233),-0.028,-0.053,-0.021,0.005,-0.074,0.056,-0.013,-0.005,-0.021,-0.261 (active)
PITRM1 isoform 2 (UniProt Q5JRX3),-0.097,-0.229 (active),0.124,-0.047,-0.009,-0.026,0.137,0.035,-0.04,-0.032
PPIL1 (UniProt Q9Y3C6),-0.079,0.05,-0.008,-0.015,-0.078,0.12,-0.023,-0.017,-0.051,-0.028
PKN2 (UniProt Q16513),0.001,-0.085,0.01,-0.016,,-0.069,0.004,0.034,-0.013,0
PLBD2 (UniProt Q8NHP8),-0.069,-0.015,-0.029,-0.012,-0.048,-0.007,0.018,0.041,-0.008,0.027
PCBP2 (UniProt F8VRH0),0.139,0.107,0.013,0.218,0.305,-0.34,0.055,-0.21,0.06,-0.231
PUM1 (UniProt Q14671),-0.029,,-0.076,0.037,,,,,,0.032
PSMB9 (UniProt P28065),0.25,0.189,-0.08,-0.028,,0.246,,,-0.064,-0.006
PTPA (UniProt A6PVN8),,0.019,-0.143,0.09,-0.383,-0.085,0.021,0.297,0.043,0.035
PMS2CL (UniProt Q68D20),,,,,-0.254,,0.033,-0.099,,
PKM isoform 2 (UniProt P14618),0.141,0.04,,-0.049,-0.139,0.141,-0.056,0.059,-0.115,0.109
PRR14L (UniProt Q5THK1),,,-0.083,0,,0.069,-0.065,,0.1,0.103
PIAS4 (UniProt Q8N2W9),0.049,,,,-0.566,0.069,,-0.167,-0.017,-0.257
PSD3 (UniProt Q9NYI0),-0.003,,0.074,0.015,-0.003,0.141,0.036,0.069,-0.07,
PSMD8 (UniProt K7EK21),,,-0.174,,,,,,,
PIM1 isoform 2 (UniProt P11309),,,,,0.267,,,-0.327,,-0.126
PSMC3 (UniProt E9PLG2),-0.612,0.17,,,0.071,,,0.079,,
PSMA3 (UniProt G3V4X5),-0.122,,,,,0.255,,,-0.18,
PAN2 (UniProt Q504Q3),,,,,,,0.013,,,
PCBP2 (UniProt F8VZX2),0.03,,0.158,,-0.04,,-0.111,-0.018,,
PSMA3 (UniProt H0YJ03),0.362,,-0.004,0.009,,0.203,,,0.021,
PPP2R5C isoform 2 (UniProt Q13362),0.159,,,,0.005,,,-0.009,,

Target,log2 fold change [1],log2 fold change (filanesib),log2 fold change (zotarolimus),log2 fold change (idasanutlin),log2 fold change (alisertib),log2 fold change [2],log2 fold change (gefitinib),log2 fold change [3],log2 fold change (lapatinib),log2 fold change (pictilisib)
PSMC1 (UniProt G3V4X1),,,-0.045,,,-0.106,-0.036,,-0.105,-0.071
POLB (UniProt P06746),,-0.155,0.215,,,0.037,0.199,,-0.006,-0.022
PRKX (UniProt P51817),,,,,0.014,,,0.098,,
PHLDB1 isoform 2 (UniProt Q86UU1),0,,0.014,-0.033,-0.098,-0.069,0.149,-0.032,-0.039,-0.498 (active)
PCID2 (UniProt Q5JVF3),-0.136,-0.025,-0.07,,0.087,0.009,0.039,-0.023,0.175,0.013
PMVK (UniProt Q15126),,0.198,0.083,0.064,0.047,,-0.189,-0.144,,0.073
PCF11 (UniProt O94913),-0.169,,-0.119,-0.097,0.015,0.076,,0.106,0.012,0.027
PTEN isoform 2 (UniProt P60484),0.081,,,,,-0.251,,,0.094,-0.028
PDE4DIP (UniProt E9PS60),0,,-0.032,,,,,,,
PHC3 isoform 7 (UniProt Q8NDX5),0.287,-0.029,0.001,,-0.121,-0.03,-0.153,0.203,0.05,
PCNX1 (UniProt Q96RV3),,,,,-0.059,0.34,-0.028,0.035,-0.475,
POLR2E (UniProt P19388),0.095,,-0.065,-0.061,-0.21,0.291 (active),0.007,0.029,-0.013,0.063
PIGH (UniProt Q14442),-0.029,,0.031,-0.127,0.003,-0.019,,0.038,-0.009,0.04
PPP2R5B (UniProt Q15173),,,,-0.065,0.088,0.148,-0.079,-0.058,0.051,0.01
PEX5 isoform 4 (UniProt P50542),,0.064,-0.048,-0.15,,,,,,
PDE4A (UniProt P27815),-0.442,,0.07,0.098,,0.112,,,-0.016,
PHRF1 (UniProt Q9P1Y6),,,,,-0.001,0.049,,-0.121,0.194,
PPP1R12B isoform 6 (UniProt O60237),,,,,,,0.077,,,
PUF60 isoform 2 (UniProt Q9UHX1),,,0.18,-0.042,-0.203,-0.071,,0.027,0.407,
PPP1R12C (UniProt Q9BZL4),,0.066,,,0.071,-0.237,0.074,-0.009,0.084,-0.228
PRKD2 (UniProt M0R346),,0.038,,,,,,,,0.06

# — the supplement of paper PMC10849652
